Compound activity deposited in PubChem by National Center for Advancing Translational Sciences (NCATS).
Compounds with a hit are over-represented: about 7.9% of the library has one in this group of screens.
HT1080-NT tox: kills 2HG-producing HT-1080-NT fibrosarcoma cells; 360,000 compounds, 1.6% hits; AID 686970; HT-1080-NT fibrosarcoma viability, CellTiter-Glo ATP luminescence, 48 h; Potency, µM (highest dose often 46.1 µM), for the others: top-dose activity, negative = less viability, usual class: cytotoxic;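 note: NT is the 2HG producing partner of a matched IDH1 knockdown line; 0% = DMSO-treated cells and -100% = media-only wells without cells; nearly all actives have a fitted effect of over 55% in size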
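Read-out is CellTiter-Glo luminescence after 10 minutes at room temperature, following 48 hours' compound treatment of HT-1080-NT cells (750 cells/well, RPMI, 5% FBS, 37 degrees C).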
MCF10A rereplic: induces DNA re-replication in MCF 10a normal breast cells | MCF 10A DNA re-replication, Hoechst nuclear intensity, 48 h | Potency, µM (series often up to 46.1 µM), for the others: at the highest dose activity, positive = re-replication, actives largely listed as activators | AID 624296 | 350,000 compounds, 2.9% hits; note: % of control where 0% means no effect; nearly all actives have a fitted effect of over 50% in size
KB-3-1 cytotox: kills parental KB-3-1 adenocarcinoma cells. KB-3-1 viability, CellTiter-Glo ATP luminescence, 72 h. Potency, µM (doses to about 46.1 µM), hits mostly cytotoxic. 400,000 compounds, 1.4% hits; note: % is set by controls: 0 for no effect and ±100 for the full control effect; nearly all actives have a fitted effect of over 60% in size
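Here the drug-naive KB-3-1 line serves as comparator for MDR sub-line selectivity; cells received compound titrations, 72 h at 37 °C, then CellTiter-Glo readout.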
SW480 rerep: induces DNA re-replication in SW480 colon adenocarcinoma cells | Potency, µM (titrated, usually from 46.1 µM), without a hit: at the highest dose re-replication activation, usual class: activators | 340,000 compounds, 1.8% hits | SW480 DNA re-replication, Hoechst DNA content imaging, 48 h; note: % of control where 0% means no effect; nearly all actives have a fitted effect of over 55% in size
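Quantitative HTS format with DMSO vehicle controls; 48 hr drug incubation at 37 C, then 40 min Hoechst staining and scanning imager measurement at 405 nm excitation.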
HT1080 IDH1KD tx: HT-1080 IDH1 knockdown cell toxicity (counter line). HT-1080 IDH1 knockdown viability, ATP luminescence, 48 h. Potency, µM (doses to about 46.1 µM), for the others: top-dose activity, negative = toxicity, usual class: cytotoxic. 360,000 compounds, 2% hits;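 note: 0% = DMSO wells and -100% = cell-free medium wells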
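Viability of IDH1-knockdown HT-1080 fibrosarcoma cells was assessed by CellTiter-Glo after 48 h at 37 °C with titrated compound; concentration-effect curves were classified by fit quality and response size.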
KB-V1 cytotox: KB-V1 MDR subline cytotoxicity | KB-V1 MDR cells viability, CellTiter-Glo, 72 h | Potency, µM (highest dose often 46.1 µM), actives largely listed as cytotoxic | 400,000 compounds, 3.4% hits | AID 1347076; note: % is set by controls: 0 for no effect and ±100 for the full control effect; nearly all actives have a fitted effect of over 60% in size
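Readout: CellTiter-Glo luminescence, 10 min after addition. Cells: KB-V1 MDR subline, 72 h at 37 degrees C with compound. Analysis: corrected, normalized data fitted to concentration-effect curves.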
Numbers without * were called inactive; i = inactive; u = inconclusive; x = not tested or not shown. Calls come from the whole dose curve; as a rule, active = well fitted curve in the direction sought with a large enough effect; inconclusive = small, poorly fitted or top-dose-only effect, or another doubt; inactive = no such curve, though single readings can be large; an effect the other way counts as inactive or inconclusive. Potency is the fitted concentration of half-maximal effect.

SMILES | HT1080-NT tox | MCF10A rereplic | KB-3-1 cytotox | SW480 rerep | HT1080 IDH1KD tx | KB-V1 cytotox
Cc1nc(=O)c(-c2ccccc2)c(C)n1-c1cccc(/C=C/C(=O)O)c1 | 8.2% | -0.1% | i | -0.7% | 10.3% | i
CCCCC1=NN(C(=O)c2cocc2C)C(O)(C(F)(F)F)C1 (centres undefined) | 4.5% | u | i | 7.31µM* | -25.8% | i
Cc1oc(-c2ccccc2F)nc1CN1CCC(C(=O)NC2CCCCCCC2)CC1 | 7.3% | 8.3% | i | 1.7% | 10.4% | 11.6µM*
CCN(CC)C(=O)CSc1nnc2nnc3cc(OC)ccc3n12 | 13µM* | 2.9% | u | u | u | u
COc1ccc2c(c1)cc1c(=O)n(CC(=O)NCCCc3ccccc3)nc(C)n12 | x | x | i | x | x | i
COc1ccc(NC(=O)CN(C)S(=O)(=O)c2ccc(Cl)cc2)cn1 | 12.2% | -0.5% | i | -0.9% | 14.9% | i
Cn1c(CNC(=O)c2ccco2)nnc1SCC(=O)Nc1ccc(Cl)cc1 | u | u | i | -38.9% | u | i
COc1ccc(C)cc1S(=O)(=O)N1CCN(S(=O)(=O)c2cc(C)ccc2OC)CC1 | -0.6% | -5.8% | i | -3.1% | 0.8% | u
CC1CCc2nc3ccccc3c(C(=O)OCC(=O)N3CCc4ccccc43)c2C1 (centres undefined) | -14.4% | 2.6% | u | -2.2% | -3.4% | 2.06µM*
CN(C)S(=O)(=O)c1cccc(NC(=O)CSc2nncn2-c2ccccc2)c1 | -2.9% | 0.651µM* | u | -47.4% | 3.8% | i
CCCCNC(=O)c1cccc(NC(=O)c2nsc3ccccc23)c1 | x | x | i | x | x | i
Cc1ccc([N+](=O)[O-])cc1-c1ccc(/C=N/NC(=O)c2cc3c(ccc4ccccc43)o2)o1 | 17.1% | -3.0% | i | -12.6% | 8.9% | i
O=C1C(Nc2ccccc2)=C/C(=N/S(=O)(=O)c2cccs2)c2ccccc21 | u | 3.26µM* | u | 5.8µM* | u | u
CCCN(CCC)CC(O)Cn1cc(/C=C/C(=O)c2ccc(OCC)cc2)c2ccccc21 (centres undefined) | x | x | i | x | x | u
CCc1nc(CN2CCCC(C(=O)c3ccc4c5c(cccc35)CC4)C2)c(C)[nH]1 (centres undefined) | 14.6µM* | u | i | u | 16.4µM* | u
O=C(N/N=C/c1ccncc1)c1cc2c(ccc3ccccc32)o1 | -1.8% | -6.7% | i | -2.0% | 5.7% | u
COc1ccc(OC)c(NC(=O)CS(=O)(=O)Cc2nc(-c3ccc(C)cc3)oc2C)c1 | x | x | i | x | x | i
O=C(Cc1ccccc1[N+](=O)[O-])Nc1nccs1 | 0.8% | 1.6% | i | 2.91µM* | -0.3% | i
CCCCCN(C(=O)CCC(=O)OCc1ccc(C(C)(C)C)cc1)c1c(N)n(CCCC)c(=O)[nH]c1=O | -27.4% | 20.6µM* | i | -1.3% | u | i
COc1ccc(N2C(N)=NC(N)=NC2(C)C)cc1 | 9.2µM* | u | u | 3.6% | 8.2µM* | i
Cc1c2c(nc3nc4ccccc4n13)CC(C)(C)CC2=O | 6.8% | 3.0% | i | -12.0% | 1.5% | 14.6µM*
CCOC(=O)c1c(C)[nH]c(C(=O)NNC(=O)c2ccccc2F)c1C | 12.5% | 0.0% | i | 2.1% | 21.6% | i
COc1ccc(CCNC(=O)c2c(O)nc3c(C)cccn3c2=O)cc1OC | x | x | i | x | x | 6.51µM*
COc1ccc(CNC(=O)C2Cc3c(-c4ccc5c(c4)OCO5)ccnc3O2)cc1OC (centres undefined) | u | x | 20.6µM* | x | u | 9.2µM*
